Assay results taken from PubChem BioAssay AID1159580 (chemical genetic matrix, 2015).
About 2,000 (36%) of roughly 5,500 compounds were called active. Roughly 18% stayed inconclusive and do not appear here. No stated cut-off is given here; in the data, active means normalized growth mostly below about 0.91 (no sharp cut-off); inconclusive means no clear call, values can overlap the other calls; inactive means mostly above about 0.92. The list shows a part of the results.

Experiment: chemical genetic growth profiling, strain panel (AID 1159580);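 further: tested at 20 µM; growth read once vehicle control cultures reached saturation at 30 °C; 1 = growth at the plate median or of vehicle wells; lower values mean less growth of the strain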
Conditions: growth OD

Measured: normalized growth

COc1ccccc1OCCNCC(O)COc1cccc2[nH]c3ccccc3c12 (stereo unspecified)
inactive: S. cerevisiae deletion strains, locus YKL009W, strain mrt4, hits give low values 1.01 | S. cerevisiae deletion strains, locus YKL068W, hits give low values 1.01 | S. cerevisiae deletion strains, locus YKL085W, strain MDH1 (second series), hits give low values 1.01 | S. cerevisiae deletion strains, locus YKL085W, strain MDH1, hits give low values 1.01 | S. cerevisiae deletion strains, locus YKL160W, strain elf1, hits give low values 1.01 | S. cerevisiae deletion strains, locus YKL190W, strain CNB1, hits give low values 0.997 | S. cerevisiae deletion strains, locus YKR001C, strain vps1, hits give low values 1.05 | S. cerevisiae deletion strains, locus YKR026C, strain gcn3, hits give low values 1.02 | S. cerevisiae deletion strains, locus YKR091W, strain srl3, hits give low values 1.01 | S. cerevisiae deletion strains, locus YLL001W, strain dnm1, hits give low values 1.01 | S. cerevisiae deletion strains, locus YLL026W, hits give low values 1.02 | S. cerevisiae deletion strains, locus YLL041C, strain sdh2, hits give low values 1.01 | S. cerevisiae deletion strains, locus YLR027C, strain aat2, hits give low values 1.01 | S. cerevisiae deletion strains, locus YLR039C, strain RIC1, hits give low values 1.09 | S. cerevisiae deletion strains, locus YLR058C, strain SHM2, hits give low values 1 | S. cerevisiae deletion strains, locus YLR102C, strain apc9, hits give low values 1 | S. cerevisiae deletion strains, locus YLR113W, strain HOG1, hits give low values 0.987 | S. cerevisiae deletion strains, locus YLR221C, strain rsa3, hits give low values 1.01 | S. cerevisiae deletion strains, locus YLR258W, strain gsy2, hits give low values 1.02 | S. cerevisiae deletion strains, locus YLR262C, strain YPT6 (second series), hits give low values 1.05 | S. cerevisiae deletion strains, locus YLR262C, strain YPT6, hits give low values 1.06 | S. cerevisiae deletion strains, locus YLR268W, strain sec22, hits give low values 1.01 | S. cerevisiae deletion strains, locus YLR320W, strain mms22, hits give low values 1.02 | S. cerevisiae deletion strains, locus YLR330W, strain CHS5, hits give low values 1.01 | S. cerevisiae deletion strains, locus YLR342W, strain FKS1 (second series), hits give low values 0.993 | S. cerevisiae deletion strains, locus YLR342W, strain FKS1, hits give low values 1.01 | S. cerevisiae deletion strains, locus YLR357W, strain rsc2, hits give low values 1 | S. cerevisiae deletion strains, locus YLR370C, strain arc18, hits give low values 1.01 | S. cerevisiae deletion strains, locus YLR371W, strain rom2, hits give low values 1.01 | S. cerevisiae deletion strains, locus YLR384C, strain iki3, hits give low values 1.03 | S. cerevisiae deletion strains, locus YLR418C, strain cdc73, hits give low values 0.999 | S. cerevisiae deletion strains, locus YML016C, strain PPZ1, hits give low values 1.01 | S. cerevisiae deletion strains, locus YML032C, strain rad52, hits give low values 1.02 | S. cerevisiae deletion strains, locus YML120C, strain ndi1, hits give low values 1.01 | S. cerevisiae deletion strains, locus YML124C, strain tub3, hits give low values 1.02 | S. cerevisiae deletion strains, locus YMR058W, strain fet3, hits give low values 1.03 | S. cerevisiae deletion strains, locus YMR078C, strain ctf18, hits give low values 1.02 | S. cerevisiae deletion strains, locus YMR125W, strain sto1, hits give low values 1.01 | S. cerevisiae deletion strains, locus YMR129W, hits give low values 1.01 | S. cerevisiae deletion strains, locus YMR205C, strain PFK2, hits give low values 1.04 | S. cerevisiae deletion strains, locus YMR223W, strain ubp8, hits give low values 1 | S. cerevisiae deletion strains, locus YMR231W, strain pep5, hits give low values 1.01 | S. cerevisiae deletion strains, locus YMR263W, strain SAP30, hits give low values 0.979 | S. cerevisiae deletion strains, locus YMR307W, strain GAS1, hits give low values 0.972 | S. cerevisiae deletion strains, locus YNL067W, strain RPL9B, hits give low values 0.962 | S. cerevisiae deletion strains, locus YNL071W, strain lat1, hits give low values 0.996 | S. cerevisiae deletion strains, locus YNL128W, strain TEP1, hits give low values 1 | S. cerevisiae deletion strains, locus YNL153C, strain GIM3, hits give low values 1 | S. cerevisiae deletion strains, locus YNL183C, strain NPR1, hits give low values 0.962 | S. cerevisiae deletion strains, locus YNL209W, strain ssb2, hits give low values 1.02 | S. cerevisiae deletion strains, locus YNL233W, strain BNI4, hits give low values 1 | S. cerevisiae deletion strains, locus YNL248C, strain rpa49, hits give low values 1.02 | S. cerevisiae deletion strains, locus YNL250W, strain rad50, hits give low values 1 | S. cerevisiae deletion strains, locus YNL271C, strain bni1, hits give low values 1.02 | S. cerevisiae deletion strains, locus YNL298W, strain CLA4, hits give low values 1.03 | S. cerevisiae deletion strains, locus YNL307C, strain MCK1, hits give low values 1.01 | S. cerevisiae deletion strains, locus YNL322C, strain KRE1 (second series), hits give low values 0.989 | S. cerevisiae deletion strains, locus YNL322C, strain KRE1, hits give low values 1 | S. cerevisiae deletion strains, locus YNR049C, strain mso1, hits give low values 1.01 | S. cerevisiae deletion strains, locus YNR052C, strain pop2, hits give low values 1.01 | S. cerevisiae deletion strains, locus YOL006C, strain TOP1, hits give low values 1 | S. cerevisiae deletion strains, locus YOL012C, strain htz1 0.91 | S. cerevisiae deletion strains, locus YOL147C, strain pex11, hits give low values 1.01 | S. cerevisiae deletion strains, locus YOR001W, strain rrp6, hits give low values 1.01 | S. cerevisiae deletion strains, locus YOR061W, strain CKA2, hits give low values 1.01 | S. cerevisiae deletion strains, locus YOR069W, strain VPS5, hits give low values 0.997 | S. cerevisiae deletion strains, locus YOR070C, strain gyp1, hits give low values 1 | S. cerevisiae deletion strains, locus YOR080W, strain dia2, hits give low values 1 | S. cerevisiae deletion strains, locus YOR083W, strain WHI5, hits give low values 1 | S. cerevisiae deletion strains, locus YOR106W, strain vam3, hits give low values 1.02 | S. cerevisiae deletion strains, locus YOR136W, strain idh2, hits give low values 1.02 | S. cerevisiae deletion strains, locus YOR144C, strain elg1, hits give low values 1.02 | S. cerevisiae deletion strains, locus YOR184W, strain ser1, hits give low values 0.999 | S. cerevisiae deletion strains, locus YOR231W, strain MKK1, hits give low values 0.999 | S. cerevisiae deletion strains, locus YOR265W, strain rbl2, hits give low values 0.996 | S. cerevisiae deletion strains, locus YOR270C, strain vph1, hits give low values 1.03 | S. cerevisiae deletion strains, locus YOR290C, strain snf2, hits give low values 1.01 | S. cerevisiae deletion strains, locus YOR316C, strain cot1, hits give low values 1.02 | S. cerevisiae deletion strains, locus YPL051W, strain arl3, hits give low values 1.01 | S. cerevisiae deletion strains, locus YPL055C, strain LGE1, hits give low values 1.01 | S. cerevisiae deletion strains, locus YPL078C, strain atp4, hits give low values 1.03 | S. cerevisiae deletion strains, locus YPL106C, strain sse1, hits give low values 1.02 | S. cerevisiae deletion strains, locus YPL240C, strain hsp82, hits give low values 1.01 | S. cerevisiae deletion strains, locus YPL241C, strain CIN2, hits give low values 0.996 | S. cerevisiae deletion strains, locus YPL256C, strain CLN2, hits give low values 0.994 | S. cerevisiae deletion strains, locus YPR119W, strain clb2, hits give low values 1.02 | S. cerevisiae deletion strains, locus YPR141C, strain kar3, hits give low values 1.03 | S. cerevisiae deletion strains, locus YPR163C, strain tif3, hits give low values 1.02 | S. cerevisiae deletion strains, locus YPR167C, strain met16, hits give low values 1.02 | S. cerevisiae deletion strains, strain wtn01, hits give low values 1.01 | S. cerevisiae strains, strain wild type, hits give low values 0.984
